The whole screen tested about 300,000 compounds, of which about 4,000 (1.3%) were called active.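 How the source made its calls: active means mean replicate score, as percent of positive control median, at least 50; inconclusive means mean below 50 but one replicate at or above 50; inactive means mean and every replicate below 50.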 The entries come from a sample that favours actives as a whole.

From PubChem BioAssay AID1662 (Broad Institute, 2009) come the findings set out here.

The test in a line: kanamycin survival loss of SKKanGAS strain – BacTiter-Glo luminescence, streptokinase expression inhibitor project, primary screen (AID 1662).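 Further: strain carries kanamycin resistance gene driven by streptokinase promoter and grows in 40 µg/ml kanamycin; loss of luminescence reflects streptokinase promoter inhibition or plain growth inhibition; 0% = median of DMSO wells and 100% = positive control at its reference dose.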 The conditions noted are these: S. pyogenes SKKanGAS, kanamycin growth, 6 h, at 7.5 µM, hits give high values.
One may read the inhibition as the relative decrease from the control value, in per cent. On to `O=C(NC(Cc1c[nH]c2ccccc12)C(=O)N/N=C/c1ccc(Br)cc1)c1cccs1` (configuration not stated), for which the inhibition is 66.8% (active).

As to `CCn1cc(C(=O)NCCO)c(=O)c2cc(F)c(N3CCN(C)CC3)cc21`, the inhibition was 1.21% (inactive).

With `Cc1ccc(S(=O)(=O)/N=C(\CN2CCOCC2)N2CCOCC2)cc1`, the inhibition was 2.49% (inactive).

`Cc1cc(N2C(=O)C(O)=C(C(=O)c3ccc(C)o3)C2c2ccc(OCc3ccccc3)cc2)no1` (configuration not stated): the inhibition is 106% (active).

Take `COc1ccc(C2CC(c3ccc(C)cc3)Nc3ncnn32)cc1` (configuration not stated): the inhibition was -7.13% (inactive).

In the case of `Cc1ccc(OCC(=O)NCCCNC(=O)c2ccco2)cc1C`, the inhibition was 2.37% (inactive).

In the case of `Cc1ccc(-n2[nH]c(C)c(/C=N/NC(=O)c3cccc([N+](=O)[O-])c3)c2=O)cc1C`, the inhibition was 91.5% (active).

For `O=C(N/N=C/c1cc(Cl)cc([N+](=O)[O-])c1O)C(O)(c1ccccc1)c1ccccc1`, the inhibition is 94.7% (active).

Consider `CN(CCc1ccccn1)S(=O)(=O)c1ccc2c3c(cccc13)C(=O)N2`, for which the inhibition was -0.86% (inactive).

As to `O=C(Nc1cccc(Cl)c1)Nc1nnc(-c2ccccc2)o1`, the inhibition is 5.48% (inactive).

As to `COc1ccccc1-c1n[nH]c2c1[C@H](C)CC[C@H]2C(C)C`, the inhibition was 91.1% (active).

In the case of `COc1ccc(-c2cn(-c3ccc(OC)cc3)c(=S)[nH]2)cc1`, the inhibition is -13.9% (inactive).

As for `Cc1cccc(NC(=S)Nc2ccc3cn[nH]c3c2)c1`, the inhibition was 2.46% (inactive).

For the compound `CCc1ccc(NC(=O)CN2C(=O)COc3ccc(S(=O)(=O)N4CCCC4)cc32)cc1`, the inhibition was 2.1% (inactive).

Consider `Cc1ccccc1NC(=O)CSc1nc2ccc(Nc3nc(N4CCOCC4)nc(N4CCOCC4)n3)cc2s1`, for which the inhibition is 15.9% (inactive).

Consider `O=c1c(-c2ccccc2)coc2cc(O)ccc12`, for which the inhibition is 0.922% (inactive).

For the compound `CCOC(=O)C1=C(c2ccc(OC)cc2)C(=O)c2ccccc2C1=O`, the inhibition was 54.9% (active).

Consider `CC(C)(C)c1cc2cccnc2n1Cc1cccc(F)c1`, for which the inhibition was -3.63% (inactive).

For the compound `COc1ccc(Cl)cc1C(=O)NNC(=S)NC1CCCC1`, the inhibition is -3.8% (inactive).

As for `CC(C)C(=O)Nc1ccc2c3c(cccc13)CC2`, the inhibition was -4.74% (inactive).

Regarding `Cc1ccccc1NC(=S)NNC(=O)c1cccc(Br)c1`, the inhibition was -4.92% (inactive).

In the case of `O=C(NC1CCN(C(=S)NCc2ccco2)CC1)c1ccc(F)cc1`, the inhibition was 13.3% (inactive).

For the compound `CN(c1ccccc1)S(=O)(=O)c1cc(C(=O)OCC(=O)N2CCN(C(=O)c3ccco3)CC2)ccc1Cl`, the inhibition was -0.977% (inactive).

For the compound `Cc1ccsc1C(=O)OCC(=O)c1cc(C)n(CC2CCCO2)c1C` (configuration not stated), the inhibition was 9.42% (inactive).

Turning to `C/C(=N\Nc1nncc2ccccc12)c1ccc(Cl)c([N+](=O)[O-])c1`, the inhibition is -1.2% (inactive).

For the compound `O=C(N/N=C/c1ccc(O)cc1)/C(=C/c1ccc([N+](=O)[O-])cc1)NC(=O)c1ccccc1`, the inhibition is -0.983% (inactive).

Regarding `FC(F)Oc1ccccc1C1CC(c2ccc(Br)s2)Nc2ncnn21` (configuration not stated), the inhibition is 59.5% (active).
